Source: PubChem
HPGD inh: qHTS Assay for Inhibitors of HPGD (15-Hydroxyprostaglandin Dehydrogenase); 15-hydroxyprostaglandin dehydrogenase [NAD(+)] (Homo sapiens), P15428; purified HPGD, NADH fluorescence kinetic, PGE2 substrate; AID 894, 2007; Potency, µM, without a hit: at the highest dose activity change, negative = inhibition, actives largely listed as inhibitors; 150,000 tested, 4.3% active; note: potency is the fitted concentration of half-maximal effect
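20 nM HPGD preincubated 15 min at room temperature with compound in 50 mM Tris-HCl pH 8, 0.01% Tween 20. Started with 1 mM NAD+ and 30 uM prostaglandin E2; NADH fluorescence (360/450 nm) read 5 times over 30-s intervals, last minus first.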
PNC assembly inh: High Content Assay for Compounds that inhibit the Assembly of the Perinucleolar Compartment; PC3M PTB-GFP, PNC prevalence imaging, 16 h; hits give low values; AID 2417, 2010; activity change (PNC), negative = inhibition, % at 10 µM; 140,000 tested, 3.1% active;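 active = readout at or below -70, meaning at least 70% loss of cells showing the perinucleolar compartment, a nuclear body marking cancer cells; inconclusive = readout between -30 and a set limit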;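 note: plate controls were DMSO wells for no effect and camptothecin positive control wells for full effect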
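Compounds are pinned in duplicate onto adhered PC3M cells stably expressing GFP-tagged PTB and incubated 16 h at 37 C. Cells are then fixed, nuclei stained with Hoechst, and PNC-positive cells counted.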
ALDH1A1 block: qHTS Assay for Inhibitors of Aldehyde Dehydrogenase 1 (ALDH1A1); Aldehyde dehydrogenase 1A1 (Homo sapiens), P00352; Purified ALDH1A1, NADH fluorescence, propionaldehyde substrate; Potency, µM (doses to about 75.3 µM), inactives show top-dose activity, negative = inhibition, most hits filed as inhibitors; 220,000 tested, 7.3% active;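 note: potency is the fitted concentration of half-maximal effect; plate controls were no enzyme wells and a reference inhibitor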
Target sequence (P00352 whole entry, looked up): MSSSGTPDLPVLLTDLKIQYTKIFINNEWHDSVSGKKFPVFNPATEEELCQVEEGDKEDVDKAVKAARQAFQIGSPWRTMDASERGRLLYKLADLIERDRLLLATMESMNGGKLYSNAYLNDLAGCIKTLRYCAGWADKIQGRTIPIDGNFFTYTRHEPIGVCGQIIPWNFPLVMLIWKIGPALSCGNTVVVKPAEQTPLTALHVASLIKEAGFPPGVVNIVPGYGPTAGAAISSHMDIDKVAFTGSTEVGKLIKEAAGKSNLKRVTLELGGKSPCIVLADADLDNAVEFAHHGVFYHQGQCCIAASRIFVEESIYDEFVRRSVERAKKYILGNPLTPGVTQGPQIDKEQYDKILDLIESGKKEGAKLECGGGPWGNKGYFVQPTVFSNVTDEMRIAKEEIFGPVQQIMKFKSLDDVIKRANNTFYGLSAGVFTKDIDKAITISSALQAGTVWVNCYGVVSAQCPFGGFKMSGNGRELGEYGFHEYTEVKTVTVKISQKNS
Active calls of the source: *; [ ] = remark or other dose. Sampled rows, rich in hits. Any-hit rate of the full collection: about 11%. Unless noted, calls come from the whole dose curve; as a rule, active = well fitted inhibition curve with a large enough effect (not every such curve was filed as active); inconclusive = small, poorly fitted or top-dose-only effect, or another doubt; inactive = no such curve, though single readings can be large or run the other way. Unless noted, % is set by controls: 0 for no effect and ±100 for the full control effect.

How did O=C(O)c1ccc2c(c1)C(=O)N(c1cccc(S(=O)(=O)Nc3cccc(C(F)(F)F)c3)c1)C2=O do in these assays?
ALDH1A1 block: -11%

Results for COCc1cc(C)nc(OCC(=O)N/N=C/c2ccccc2O)c1C#N ?
ALDH1A1 block: 2%

Results for O=C(Oc1ccccc1C(=O)Nc1ccccc1)c1ccc(Br)c([N+](=O)[O-])c1 ?
HPGD inh: -22%; PNC assembly inh: -7; ALDH1A1 block: 14µM*

How did COC(=O)c1cn(C(=O)/C=C/c2ccc(OC)c(OC)c2)c2ccccc12 do in these assays?
ALDH1A1 block: 108%

How did Cc1ccc(S(=O)(=O)Nc2ccc(Oc3cccnc3)nc2)cc1 do in these assays?
ALDH1A1 block: 26%

Results for CN(C)c1ccnc(Oc2ccccc2)c1C#N ?
HPGD inh: inconclusive; PNC assembly inh: 52; ALDH1A1 block: inconclusive

Results for O=C(NC(=S)Nc1ccc(Cl)cn1)c1cccs1 ?
HPGD inh: -22%; PNC assembly inh: -6; ALDH1A1 block: inconclusive

How did Cc1ccc(CN=Cc2[nH]c3ccc(Br)c(Cl)c3c2O)cc1 do in these assays?
HPGD inh: 28µM*; PNC assembly inh: 20; ALDH1A1 block: 0.4µM*

How did CCOc1ccc(S(=O)(=O)N2CCN(C(=S)NCc3ccccc3)CC2)cc1 do in these assays?
ALDH1A1 block: -6%

How did Cc1ccc(CCN2CC(C(=O)NCc3ccco3)CC2=O)cc1 (centres undefined) do in these assays?
HPGD inh: -12%; PNC assembly inh: inconclusive; ALDH1A1 block: 28µM*

What do the screens show for `CCOC(=O)C1=C(C)N(c2ccccc2)C(=O)/C1=C\c1cccs1`?
HPGD inh: -2%; PNC assembly inh: 24; ALDH1A1 block: -9%

Results for Cc1cccc(CNc2nc(-c3cccnc3)nc3ccccc23)c1 ?
HPGD inh: -26%; ALDH1A1 block: inconclusive

What do the screens show for `COc1cccc(NC(=O)CN(C)C(C)C(=O)Nc2cc([N+](=O)[O-])ccc2Cl)c1` (centres undefined)?
ALDH1A1 block: 2%

What do the screens show for `Cc1noc(C)c1-c1cc(NCc2ccccc2)ncn1`?
HPGD inh: -18%; ALDH1A1 block: 5%

Results for C=CCn1c(SCc2c(C(=O)OC)sc(N)c2C(=O)OC)nnc1-c1ccc(Br)cc1 ?
HPGD inh: inconclusive; PNC assembly inh: inconclusive; ALDH1A1 block: 25µM*

How did CCCNC(=O)COC(=O)/C=C/c1cccc(F)c1 do in these assays?
ALDH1A1 block: 9%

Results for O=C(O)C1C(C(=O)O)C(C(=O)O)C1C(=O)O (centres undefined) ?
HPGD inh: -7%; ALDH1A1 block: 7%[13.5 µM]

Results for COc1nc2ccccc2c(=O)n1OCC(C)C ?
HPGD inh: -18%; PNC assembly inh: -82*; ALDH1A1 block: 14µM*

Results for CCCC(=O)N1CCN(c2ccc(NC(=O)c3ccc([N+](=O)[O-])o3)cc2Cl)CC1 ?
ALDH1A1 block: 18µM*

What do the screens show for `CCOC(=O)c1c(O)[nH]c(=O)c(CC)c1C`?
HPGD inh: -4%; ALDH1A1 block: 0%[13.5 µM]

Results for CC(=O)Nc1nc2c(c3c1c(=O)oc1ccccc13)CC(C)CC2 (centres undefined) ?
HPGD inh: inconclusive; PNC assembly inh: -100*; ALDH1A1 block: inconclusive

What do the screens show for `CCOC(=O)c1c(C)n(-c2ccc(C)cc2)c2c(C(C(C)=O)C(=O)O)c(Br)c(O)c(O)c12` (centres undefined)?
HPGD inh: 18µM*; PNC assembly inh: inconclusive; ALDH1A1 block: inconclusive

How did CC(=O)OC1CC2C(C)(C)C(O)CCC2(C)C2CC[C@]3(C)C(=CC(=O)OC3c3ccoc3)C12C (some centres undefined) do in these assays?
HPGD inh: 4%; ALDH1A1 block: -6%

Results for C=CCN1c2ccccc2[C@]23C[C@@H](C(=O)OC)N(S(=O)(=O)c4ccc(Br)cc4)C2=NC(C(=O)OC)=C(C(=O)OC)[C@H]13 ?
HPGD inh: -6%; ALDH1A1 block: 16%[13.5 µM]

How did COc1ccc(C2c3ccc(O)cc3Oc3ncn4nc(-c5cccnc5)nc4c32)cc1OC (centres undefined) do in these assays?
ALDH1A1 block: -15%

What do the screens show for `COc1ccccc1NC(=O)c1csc2c1CCC(C)C2` (centres undefined)?
ALDH1A1 block: 3%

What do the screens show for `NC(=O)NC(CC(=O)NCCc1ccc(S(N)(=O)=O)cc1)c1ccccc1Cl` (centres undefined)?
ALDH1A1 block: 2%

Results for C=CCn1c(SCC(=O)NC(=O)NCCC)nnc1C1CCCCC1 ?
HPGD inh: -13%; PNC assembly inh: 3; ALDH1A1 block: 5.6µM*

Results for COc1cccc(C2CC(c3c(-c4ccccc4)c4cc(Cl)ccc4[nH]c3=O)=NN2S(C)(=O)=O)c1OC (centres undefined) ?
HPGD inh: -22%; PNC assembly inh: 35; ALDH1A1 block: 5µM*

Results for COc1ccc(S(=O)(=O)NCc2ccco2)cc1N(C)S(=O)(=O)c1ccccc1 ?
ALDH1A1 block: 5%

What do the screens show for `O=C(NCc1ccco1)C1(S(=O)(=O)c2ccc(Cl)cc2)CC1`?
HPGD inh: -14%; PNC assembly inh: inconclusive; ALDH1A1 block: 18µM*

What do the screens show for `O=C(c1ccco1)N1CCC2(CCCN(c3ccccc3)C2)CC1`?
HPGD inh: -2%; ALDH1A1 block: inconclusive

What do the screens show for `Cc1ccc(NC(=O)N2CCC(c3nc4c(nnn4Cc4cccc(Cl)c4)c(=O)[nH]3)CC2)cc1`?
HPGD inh: 2µM*; PNC assembly inh: inconclusive; ALDH1A1 block: -17%

How did COCCNC(=O)c1cnn2c1NC(c1ccco1)CC2C(F)(F)F (centres undefined) do in these assays?
HPGD inh: 25µM*; PNC assembly inh: -4; ALDH1A1 block: inconclusive

How did CN(C)C(=O)c1ccc(N/C=C(\C=O)c2nc3ccccc3o2)cc1 do in these assays?
ALDH1A1 block: 8%

Results for COc1cccc(-n2nnnc2SCC(=O)Nc2ccc(C(C)=O)cc2)c1 ?
HPGD inh: -12%; PNC assembly inh: 55; ALDH1A1 block: -11%

How did COc1ccc(-n2c(=O)c(-c3cccc(F)c3)nc3cncnc32)cc1 do in these assays?
ALDH1A1 block: -4%

What do the screens show for `Cc1occc1-c1nnc(SCC(=O)N2CCc3ccccc32)o1`?
HPGD inh: -12%; PNC assembly inh: -29; ALDH1A1 block: 0.79µM*

What do the screens show for `Cc1ccc(/C=N/NC(=O)C(=O)N/N=C/c2ccc(C)o2)o1`?
ALDH1A1 block: 2%

Results for N#CC1=C(N)Oc2cc(O)ccc2C1c1ccncc1 (centres undefined) ?
HPGD inh: -16%; PNC assembly inh: inconclusive; ALDH1A1 block: 1%

What do the screens show for `Cc1cc(C)nc(SCCS(=O)Cc2ccc(Cl)cc2)n1` (centres undefined)?
HPGD inh: -7%; PNC assembly inh: -110*; ALDH1A1 block: inconclusive

Results for CC(=O)OC1CC2C(C)(C)C(=O)C3OC3[C@]2(C)C2CC[C@@]3(C)C(c4ccoc4)OC(=O)C4OC43[C@]12C (some centres undefined) ?
HPGD inh: 0%; ALDH1A1 block: -3%

What do the screens show for `O=C(O)c1ccccc1C(c1ccc(O)cc1)c1ccc(O)cc1`?
HPGD inh: 3%; ALDH1A1 block: 28µM*

What do the screens show for `Cn1cccc1/C=C1\CCc2ccccc2C1=O`?
ALDH1A1 block: -16%

How did COc1ccc(C(OC(=O)c2ccco2)C(=O)NC(C)(C)C)cc1 (centres undefined) do in these assays?
ALDH1A1 block: 10%

What do the screens show for `Cc1cccc(-n2ncc3c(N4CC(C)CC(C)C4)ncnc32)c1` (centres undefined)?
HPGD inh: -30%; PNC assembly inh: inconclusive; ALDH1A1 block: 25µM*
